Source: PubChem BioAssay
A number with no mark means an inactive call. For part of these data: Entries with a potency or affinity are not part of this list. Activity calls are given as the source filed them. Unless noted, how the calls were made is not given here.

Columns and labels:
[1] = HepG2 cytotoxicity, primary screen, cytotoxicity control for P. falciparum antimalarial project, cell-based, ATP luminescence (AID 2303;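 active means inhibition above 50%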;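 further: 0% = DMSO wells and 100% = digitonin-killed cells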); details: HepG2 viability, 24-48 h, at 10 µM, active compounds read high
[2] = biological target: L-lactate dehydrogenase (Plasmodium falciparum (isolate CDC / Honduras)) (UniProt Q27743); assay: PfLDH activity inhibition – cell lysate, 3D7 strain, counter-screen for P. falciparum growth inhibition project (AID 2304);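 further: 0% = vehicle and 100% = reference inhibitor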; details: P. falciparum 3D7 crude extract, LDH APAD/NBT absorbance; at 2 µM; active compounds read high
Chain of L-lactate dehydrogenase (Plasmodium falciparum (isolate CDC / Honduras)) (Q27743 whole entry, looked up): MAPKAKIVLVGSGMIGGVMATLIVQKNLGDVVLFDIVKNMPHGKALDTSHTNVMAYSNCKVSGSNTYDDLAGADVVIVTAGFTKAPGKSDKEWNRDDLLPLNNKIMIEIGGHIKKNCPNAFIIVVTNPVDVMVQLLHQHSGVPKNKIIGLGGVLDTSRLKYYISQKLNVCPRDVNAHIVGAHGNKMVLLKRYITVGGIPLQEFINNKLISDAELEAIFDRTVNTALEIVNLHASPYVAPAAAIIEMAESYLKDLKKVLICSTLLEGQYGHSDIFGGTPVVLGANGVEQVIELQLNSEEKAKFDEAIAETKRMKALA

[3] = inhibition of 3D7 malaria parasite growth – strain 3D7 (AID 2306);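 further: 0% = DMSO wells and 100% = chloroquine plus artemisinin control wells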; details: P. falciparum 3D7 erythrocytic growth, LDH absorbance, 72 h; at 2 µM; active compounds read high
[4] = biological target: Calcium-dependent protein kinase 1 (Plasmodium falciparum (isolate 3D7)) (UniProt P62344); assay: PfCDPK1 kinase inhibitors, biochemical, TCAMS library (AID 1159585; cut-off not given, nearly all actives have IC50 up to about 0.98 µM;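 further: inhibitors leave more ATP so luminescence rises with inhibition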); details: recombinant PfCDPK1, Kinase-Glo ATP depletion luminescence
Chain of Calcium-dependent protein kinase 1 (Plasmodium falciparum (isolate 3D7)) (P62344 whole entry, looked up): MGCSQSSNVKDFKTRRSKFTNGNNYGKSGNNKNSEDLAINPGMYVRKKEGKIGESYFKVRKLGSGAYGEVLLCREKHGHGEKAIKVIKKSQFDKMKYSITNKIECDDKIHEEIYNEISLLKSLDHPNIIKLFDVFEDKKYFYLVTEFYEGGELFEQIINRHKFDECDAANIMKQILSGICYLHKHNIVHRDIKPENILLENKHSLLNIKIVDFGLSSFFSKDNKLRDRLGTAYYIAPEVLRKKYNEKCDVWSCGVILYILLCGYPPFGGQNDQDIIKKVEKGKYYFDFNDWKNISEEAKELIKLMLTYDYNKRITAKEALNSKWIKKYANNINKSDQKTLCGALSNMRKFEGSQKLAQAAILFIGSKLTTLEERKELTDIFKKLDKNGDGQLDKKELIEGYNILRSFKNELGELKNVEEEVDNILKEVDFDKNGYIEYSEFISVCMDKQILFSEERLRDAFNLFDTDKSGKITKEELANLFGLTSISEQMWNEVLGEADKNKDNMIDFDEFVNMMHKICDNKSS

[5] = biological target: Plasmodium falciparum protein kinase 6 (PK6, PF3D7_1337100) (UniProt Q8IDW1); assay: PfPK6 kinase inhibitors, biochemical, TCAMS library (AID 1159586); details: recombinant PfPK6, Kinase-Glo ATP depletion luminescence
Chain of Plasmodium falciparum protein kinase 6 (PK6, PF3D7_1337100) (Q8IDW1 1-305): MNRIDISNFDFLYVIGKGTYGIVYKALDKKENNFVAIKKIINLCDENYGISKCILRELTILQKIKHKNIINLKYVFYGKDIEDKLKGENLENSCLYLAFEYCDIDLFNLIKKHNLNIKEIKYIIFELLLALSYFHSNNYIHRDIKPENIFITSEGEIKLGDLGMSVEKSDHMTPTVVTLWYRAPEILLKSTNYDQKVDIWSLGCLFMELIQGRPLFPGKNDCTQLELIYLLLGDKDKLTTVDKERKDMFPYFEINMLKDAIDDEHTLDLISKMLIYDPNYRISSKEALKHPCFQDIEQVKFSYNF

[6] = biological target: Protein kinase 7 (PK7), Plasmodium falciparum 3D7 (PF3D7_0213400) (UniProt Q7YTF7); assay: inhibition of Plasmodium PK7 catalytic activity – biochemical, TCAMS antimalarial set, Kinase-Glo luminescence (AID 1159587); details: recombinant PfPK7, Kinase-Glo ATP depletion luminescence
Chain of Protein kinase 7 (PK7), Plasmodium falciparum 3D7 (PF3D7_0213400) (Q7YTF7 1-343): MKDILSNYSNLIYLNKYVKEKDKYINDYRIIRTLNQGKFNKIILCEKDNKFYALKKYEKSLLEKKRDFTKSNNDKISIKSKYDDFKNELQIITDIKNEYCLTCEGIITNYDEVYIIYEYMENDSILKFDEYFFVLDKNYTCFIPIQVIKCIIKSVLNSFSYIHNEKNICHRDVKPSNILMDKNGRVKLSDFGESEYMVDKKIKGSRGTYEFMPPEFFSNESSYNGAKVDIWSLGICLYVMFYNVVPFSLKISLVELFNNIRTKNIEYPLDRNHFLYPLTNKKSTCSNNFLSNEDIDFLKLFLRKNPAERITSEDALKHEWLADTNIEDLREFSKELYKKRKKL

[7] = biological target: Calcium-dependent protein kinase 4 (Plasmodium falciparum (isolate 3D7)) (UniProt Q8IBS5); assay: PfCDPK4 kinase inhibitors, biochemical, TCAMS library (AID 1159588; cut-off not given, nearly all actives have IC50 up to about 0.91 µM); details: recombinant PfCDPK4, Kinase-Glo ATP depletion luminescence
Chain of Calcium-dependent protein kinase 4 (Plasmodium falciparum (isolate 3D7)) (Q8IBS5 whole entry, looked up): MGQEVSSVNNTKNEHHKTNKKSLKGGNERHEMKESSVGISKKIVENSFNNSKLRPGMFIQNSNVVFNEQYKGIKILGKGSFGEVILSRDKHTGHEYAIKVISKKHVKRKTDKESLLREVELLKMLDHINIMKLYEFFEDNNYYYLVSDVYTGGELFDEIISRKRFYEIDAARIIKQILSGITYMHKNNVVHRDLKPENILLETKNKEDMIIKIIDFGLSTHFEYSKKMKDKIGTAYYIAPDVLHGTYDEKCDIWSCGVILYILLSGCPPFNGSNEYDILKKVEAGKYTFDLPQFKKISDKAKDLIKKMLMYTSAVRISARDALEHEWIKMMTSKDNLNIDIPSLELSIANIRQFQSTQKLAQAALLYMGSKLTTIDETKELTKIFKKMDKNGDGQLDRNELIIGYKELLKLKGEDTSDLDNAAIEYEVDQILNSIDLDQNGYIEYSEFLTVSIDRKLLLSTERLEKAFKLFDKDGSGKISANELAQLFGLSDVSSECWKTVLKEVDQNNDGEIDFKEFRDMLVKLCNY

[8] = antimalarial activity against Dd2 strain (AID 2302;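 active means growth inhibition above 50% at the single 2 µM test dose, taken to imply half-maximal potency below 2 µM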;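 further: 0% = DMSO untreated growth and 100% = chloroquine plus artemisinin killed control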); details: P. falciparum Dd2 in RBCs, LDH growth readout, 72 h; at 2 µM; active compounds read high

| SMILES | inhibition [1] | inhibition [2] [%] | growth inhibition [3] | outcome [4] | outcome [5] | outcome [6] | outcome [7] | growth inhibition [8] |
| --- | --- | --- | --- | --- | --- | --- | --- | --- |
| CC(C)(C)c1cc(Cl)cc(C(=O)Nc2cc([N+](=O)[O-])ccc2Cl)c1O | 79% (active) | 2 | 91% (active) | inactive | inactive | inactive | inactive | – |
| CCCCCCCN(Cc1ccc(OC(C)(C)C(=O)OCC)cc1)C(=O)Cc1ccc(F)cc1F | – | -3 | 93% (active) | inactive | inactive | inactive | inactive | 95% (active) |
| C[C@@H]1CN(c2ccc3[nH]cc(Sc4ccc(-c5cccs5)cc4)c3c2)C[C@H](C)N1 | 29% | -4 | 89% (active) | inactive | inactive | inactive | inactive | – |
| Cc1[nH]c(C)c(-c2ccc(Oc3ccccc3)cc2)c(=O)c1Br | – | 1 | 96% (active) | inactive | inactive | inactive | inactive | 97% (active) |
| COc1cc2c(cc1C(F)(F)F)N(C(=O)Nc1ccc(Br)cn1)CC2 | 16% | -3 | 97% (active) | inactive | inactive | inactive | inactive | – |
| COc1cc2c(cc1OC)C(C)(C)CN1Cc3c(c(CO)c(OC)c(OC)c3OC)CC21 (stereo not given) | – | 2 | 95% (active) | inactive | inactive | inactive | inactive | 9% |
| C=CCn1ccc2c3c(N)nc(N)nc3ccc21 | – | -7 | 89% (active) | inactive | inactive | inactive | inactive | 91% (active) |
| CN(C)Cc1ccc(CNC2CCN(Cc3ccccc3Cl)CC2)cc1 | 23% | -3 | 82% (active) | inactive | inactive | inactive | inactive | – |
| COc1ccc(OC)c(Cc2c(C)nc3nc(N)nc(N)c3c2C)c1 | – | -2 | 90% (active) | inactive | inactive | inactive | inactive | 0% |
| CCn1c(-c2nonc2N)nc2c(-c3cccc(NC(=O)NCc4ccccc4)c3)ncc(OCCCN)c21 | 5% | -7 | 99% (active) | inactive | inactive | inactive | inactive | – |
| CCC1=C(C[C@H]2NCCc3cc(OC)c(OC)cc32)C[C@H]2c3cc(OC)c(OC)cc3CCN2C1 | – | -2 | 102% (active) | inactive | inactive | inactive | inactive | 100% (active) |
| CCCc1cc(Cc2cnc(N)nc2N)c2cccnc2c1OC | – | 2 | 98% (active) | inactive | inactive | inactive | inactive | 3% |
| COc1ccc2c(=O)c(Br)c(C)[nH]c2c1 | – | -8 | 89% (active) | inactive | inactive | inactive | inactive | 74% (active) |
| CCCCN(CCCC)Cc1cc(N(C)c2ccc([N+](=O)[O-])cn2)ccc1O | – | 7 | 98% (active) | inactive | inactive | inactive | inactive | 98% (active) |
| CCOC(=O)c1c(-c2ccccc2)c(C(=O)OCC)n2ccccc12 | – | -1 | 93% (active) | inactive | inactive | inactive | inactive | 70% (active) |
| NC(=O)c1sc(-n2cnc3ccc(C(=O)NCCN4CCOCC4)cc32)cc1OCc1ccccc1C(F)(F)F | -15% | 1 | 81% (active) | inactive | inactive | inactive | inactive | – |
| CCCCN(CCCC)CCCN(CCCN(CCCC)CCCC)c1cc(C)nc(Nc2ccc(Cl)cc2)n1 | – | 0 | 101% (active) | inactive | inactive | inactive | inactive | 99% (active) |
| CC(C)Cn1cc2c(ccc3nc(N)nc(N)c32)n1 | – | -2 | 97% (active) | inactive | inactive | inactive | inactive | 2% |
| Cc1cc2c(cc1C(F)(F)F)N(C(=O)Nc1ccc(C(=O)NCCN3CCCC3)cc1)CC2 | 10% | 3 | 100% (active) | inactive | inactive | inactive | inactive | – |
| COc1cccc(-c2nc(Nc3ccncc3)c3ncn(C)c3n2)c1 | 14% | -1 | 94% (active) | inactive | inactive | inactive | inactive | – |
| COc1ccc(CNC(=O)Nc2cccc(-c3csc(N=C(N)N)n3)c2)cc1 | 8% | 1 | 80% (active) | inactive | inactive | inactive | inactive | – |
| O=[N+]([O-])c1ccc(-n2nc(-c3cccnc3)n(Cc3ccco3)c2=S)c(Cl)c1 | 13% | -1 | 95% (active) | inactive | inactive | inactive | inactive | – |
| CCc1cc(-c2n[nH]c(C(F)(F)F)c2-c2ccccc2)c(O)cc1OC | 9% | 1 | 84% (active) | inactive | inactive | inactive | inactive | – |

| SMILES | inhibition [1] | inhibition [2] [%] | growth inhibition [3] | outcome [4] | outcome [5] | outcome [6] | outcome [7] | growth inhibition [8] |
| --- | --- | --- | --- | --- | --- | --- | --- | --- |
| CCCCNC(=O)C1CCCN(C(=O)c2ccc(O)c(-c3ccc(Cl)c(Cl)c3)c2)C1 (stereo not given) | 3% | 2 | 83% (active) | inactive | inactive | inactive | inactive | – |
| Oc1ccc(CCNCCCCCNCCCc2ccc(Cl)cc2)cc1O | 22% | -3 | 91% (active) | inactive | inactive | inactive | inactive | – |
| COc1cccc(Cn2ccc3c4c(N)nc(N)nc4ccc32)c1 | – | -2 | 99% (active) | inactive | inactive | inactive | inactive | 96% (active) |
| COc1ccc(C2CC(c3cccs3)=NN2C(=O)COc2cccc(C(C)=O)c2)cc1OC (stereo not given) | 10% | -2 | 99% (active) | inactive | inactive | inactive | inactive | – |
| CCCCNCc1ccc(OCc2cccc(COc3ccc(CNCCCC)cc3I)c2)c(I)c1 | – | 6 | 87% (active) | inactive | inactive | inactive | inactive | 13% |
| Brc1ccsc1-c1nc(NC2CCN(Cc3ccccc3)CC2)no1 | 0% | -2 | 80% (active) | inactive | inactive | inactive | inactive | – |
| CC(C)Cn1ccc2c3c(N)nc(N)nc3ccc21 | – | 1 | 96% (active) | inactive | inactive | inactive | inactive | 96% (active) |
| CN1CCC(N2CCN(C(=O)c3cccc(-c4cccc(-c5nc6ccccc6[nH]5)c4)c3)CC2)CC1 | 10% | 3 | 100% (active) | inactive | inactive | inactive | inactive | – |
| COc1ccc2c(c1)C(C)(CCCN(C)C)C(=O)N2C (stereo not given) | 8% | -3 | 93% (active) | inactive | inactive | inactive | inactive | – |
| CC(=O)Nc1ccc(CN2CCc3ccc(NS(=O)(=O)c4ccc(-c5cccc(C(F)(F)F)c5)cc4)cc3CC2)s1 | 23% | 0 | 82% (active) | inactive | inactive | inactive | inactive | – |
| O=C(O)CCc1ccc(-c2c[nH]c3ncc(-c4ccc5ncccc5c4)cc23)cc1 | 30% | -3 | 88% (active) | inactive | inactive | inactive | inactive | – |
| COc1cc(CCNCC(O)c2ccc([N+](=O)[O-])c(OCc3ccccc3)c2)cc(OC)c1OC (stereo not given) | 11% | -3 | 98% (active) | inactive | inactive | inactive | inactive | – |
| CC(C)Cc1csc(NC(=O)C=Cc2ccco2)c1C(=O)O | 4% | -2 | 82% (active) | inactive | inactive | inactive | inactive | – |
| O=C(NCCCCN1CCC(c2ccc3c(c2OCCOCCO)CCCC3)CC1)c1ccc(-c2ccc(C(F)(F)F)cc2)cc1 | 44% | -5 | 97% (active) | inactive | inactive | inactive | inactive | – |
| Cc1cc(OCCCN2CCC(NC(=O)c3ccc(Br)cc3)C2)c2ccccc2n1 (stereo not given) | 13% | -3 | 85% (active) | inactive | inactive | inactive | inactive | – |
| CCCN1CCN(CCNc2c3ccccc3nc3ccccc23)CC1 | 13% | 3 | 88% (active) | inactive | inactive | inactive | inactive | – |
| CN(C)Cc1cccc(-c2ccc(NC(=O)c3ccc4c(=O)n(Cc5cnn(C)c5)cnc4c3)cc2)c1 | 12% | 2 | 80% (active) | inactive | inactive | inactive | inactive | – |
| Nc1nc2ccc(CNc3ccc(C(=O)N[C@@H](CCC(=O)O)C(=O)O)cc3)cc2c(=O)[nH]1 | 2% | 3 | 96% (active) | inactive | inactive | inactive | inactive | – |
| Cc1nn(-c2ccccc2)nc1C(=O)N(Cc1ccc(-c2ccc(CNCCc3ccc(S(C)(=O)=O)cc3)cn2)cc1)C1CC1 | 9% | -2 | 84% (active) | inactive | inactive | inactive | inactive | – |
| CCS(=O)(=O)c1ccc(/C(=N/OC)c2ccc[nH]2)cc1 | -6% | -2 | 85% (active) | inactive | inactive | inactive | inactive | – |
| COc1c(C2CCN(CCCCNC(=O)C=Cc3ccccc3C(F)(F)F)CC2)ccc2c1CCCC2 | 98% (active) | -3 | 96% (active) | inactive | inactive | inactive | inactive | – |
| Cc1nc(Cl)c2c(-c3ccccc3)csc2n1 | -11% | 1 | 84% (active) | inactive | inactive | inactive | inactive | – |
